The structures appear in SMILES notation. Values without a mark were called inactive. Calls of active or inactive are those of the source. Unless noted, no stated cut-off is given here; in the data, active means inhibition above about 42%; inactive means the rest.

Nuclear receptor subfamily 5 group A member 2 (Homo sapiens), sequence (O00482 whole entry, looked up): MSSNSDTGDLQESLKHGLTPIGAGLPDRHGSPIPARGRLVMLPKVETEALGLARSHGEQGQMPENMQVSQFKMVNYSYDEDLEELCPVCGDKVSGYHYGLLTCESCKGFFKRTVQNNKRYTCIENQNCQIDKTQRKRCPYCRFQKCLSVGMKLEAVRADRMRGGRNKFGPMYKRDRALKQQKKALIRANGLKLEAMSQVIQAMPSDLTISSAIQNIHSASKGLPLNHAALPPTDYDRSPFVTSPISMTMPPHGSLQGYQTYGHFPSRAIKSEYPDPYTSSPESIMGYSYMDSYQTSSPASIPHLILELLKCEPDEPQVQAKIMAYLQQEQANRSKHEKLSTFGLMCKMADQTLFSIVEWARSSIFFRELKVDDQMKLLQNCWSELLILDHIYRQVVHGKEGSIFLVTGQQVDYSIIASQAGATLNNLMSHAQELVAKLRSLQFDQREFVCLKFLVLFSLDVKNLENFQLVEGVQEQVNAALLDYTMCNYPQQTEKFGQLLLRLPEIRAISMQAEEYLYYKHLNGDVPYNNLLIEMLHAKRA

System in the first experiment: not listed separately
The experiment can be described thus: StAR promoter reporter inhibitors, counter-screen for LRH-1 inverse agonist project, cell-based, luminescence, high throughput (AID 651611; in the data active means inhibition above about 28%). As to conditions: StAR promoter luciferase reporter counterscreen, at 3.6 µM, active compounds read high. (The purpose of a counterscreen is to sort out artefacts and off-target activity.)
For orientation: inhibition means the relative decrease from the control value, in per cent. Consider `CC(=O)Nc1cc(-c2cccnc2)cn2c(-c3ccc(F)cc3)cnc12`, for which the inhibition is 9.06%.

For `CCOc1ccc2c(c1)sc(N)[n+]2Cc1cc(C)cc2cccnc12`, the inhibition is 30.7% (active).

As to `Nc1cccc(OCCCCCOc2cccc(N)c2)c1`, the inhibition is -18.2%.

In the case of `COc1ccc(C2=Nn3c(nnc3-c3ccccc3OC)SC2)cc1OC1CCOC1` (stereo not given), the inhibition was 54.4% (active).

`N#Cc1ccc(NC(=O)COc2ccc(-n3cnnn3)cc2)cc1`: the inhibition is 11.7%.

As to `O=C(NCc1ccc2c(c1)OCO2)c1nn(-c2ccccc2)c(=O)c2ccccc12`, the inhibition is 4.72%.

Consider `O=C(Nc1ccccc1C(=O)NCCCn1ccnc1)c1ccccc1`, for which the inhibition is 14.8%.

In the case of `O=C(NCc1ccco1)c1nn(-c2ccccc2)c(=O)c2ccccc12`, the inhibition was 19.6%.

Take `Cc1onc(-c2ccccc2Cl)c1-c1nc(-c2ccncc2)no1`: the inhibition was 7.38%.

`O=C(Nc1c(Cl)ccc2nsnc12)c1ccc([N+](=O)[O-])o1`: the inhibition is 17.1%.

`CC1Cc2ccccc2N1C1=CC(=O)CC(C)(C)C1` (stereo not given): the inhibition was 21.4%.

For `CC(C)c1ccc(NC(=O)CSc2nc(=O)[nH]c3c2CCCC3)cc1`, the inhibition was 16.1%.

On to `O=C(CSc1n[nH]c(-c2ccccn2)n1)Nc1ccc(Cl)cc1`, for which the inhibition was 36.3% (active).

For the molecule `O=C(Nc1ccc(F)cc1)c1oc2ccccc2c1NC(=O)C1CC1`, the inhibition is 24.4%.

`Cc1cc(-n2c(C)cc(C(=O)CSc3ncnc4ccccc34)c2C)no1`: the inhibition was 8.06%.

Regarding `O=C(c1ccc(Oc2ccc(Cl)cc2)c([N+](=O)[O-])c1)N1CCCC1`, the inhibition is -14.7%.

`COC(=O)c1c(NC(=O)c2cccc(N3C(=O)CCC3=O)c2)sc2c1CCN(C(C)=O)C2`: the inhibition is 19.6%.

On to `CCOc1ccc(NC(=O)CSc2nc3cccnc3n2CCOC)cc1`, for which the inhibition was 21.3%.

For the molecule `Cc1no[n+]([O-])c1COc1ccccc1/C=N/n1nnnc1N`, the inhibition is 7.3%.

In the case of `COc1ccc(N2CCN(C(=O)CSc3nc4ccccc4c(=O)[nH]3)CC2)cc1`, the inhibition was 12.5%.

`COc1ccccc1NC(=O)CN1CCN(CC(=O)Nc2ccc3c(c2)OCCO3)CC1`: the inhibition is 6.64%.

`CCOCc1c(C(=O)Nc2ccccc2N2CCN(C)CC2)oc2ccccc12`: the inhibition is 13.5%.

Take `Clc1ccc2c(c1)-c1ccccc1C1=NCCN12`: the inhibition is 51.8% (active).

In the case of `Cc1ccc(CC(=O)Nc2ccncc2)cc1`, the inhibition was 7.72%.

On to `O=C(N/N=C/c1ccc([N+](=O)[O-])s1)C(O)c1ccccc1` (stereo not given), for which the inhibition was 25.9%.

For the molecule `O=C(O)/C=C/C(=O)Nc1ccccc1SC(F)(F)C(F)(F)C(F)(F)F`, the inhibition is 20.1%.

For `O=C(NCc1cccnc1)c1ccc(NC(=O)c2ccc(Br)cc2)cc1`, the inhibition is 70.9% (active).

Take `CC(=O)Nc1ccc(N=c2cc([N+](=O)[O-])cc(Cl)n2O)cc1`: the inhibition is 14.3%.

On to `CCn1nnc(NC(=O)c2ccc([N+](=O)[O-])o2)n1`, for which the inhibition was 10.3%.

Regarding `CCc1c(O)nc(SCC(=O)Nc2ccccc2C)n(-c2ccc(C)cc2)c1=O`, the inhibition was 14.4%.

For `C[C@H](CO)N1C[C@H](C)[C@H](CN(C)Cc2ccncc2)Oc2cc(-c3ccccc3F)ccc2S1(=O)=O`, the inhibition was 12.8%.

Turning to `CCOc1cc(/C=N/n2nnnc2N)ccc1OCc1c(C)no[n+]1[O-]`, the inhibition is 12.5%.

For the molecule `Cc1ccc(NC(=O)CNNC(=O)c2cccc([N+](=O)[O-])c2)cc1[N+](=O)[O-]`, the inhibition was 2.1%.

As to `CS(=O)(=O)N1CCN(c2ccccc2NC(=O)c2cc3ccccc3o2)CC1`, the inhibition was 26.4%.

In the case of `O=C(Nc1ccccc1)c1oc2ccccc2c1NC(=O)C1CC1`, the inhibition was 3.25%.

Take `CCOc1ccc(CCNC(=O)COC(=O)c2ccc(F)c(S(=O)(=O)N3CCOCC3)c2)cc1OCC`: the inhibition is 10.3%.

In the case of `COc1cccc(C=Nc2ccc3c(c2)OCCO3)c1O`, the inhibition is -5.52%.

Regarding `NC(=S)N/N=C/c1ccc(C(F)(F)F)cc1`, the inhibition is -1.87%.

With `Cc1ccc2cccc(OCC(=O)NCCC3=CCCCC3)c2n1`, the inhibition was 8.76%.

Turning to `CCOc1ccc(NC(=O)CSc2nccn(-c3ccc4c(c3)OCCO4)c2=O)cc1`, the inhibition was -5.61%.

Another experiment addresses Nuclear receptor subfamily 5 group A member 2 (Homo sapiens) (UniProt O00482). The experiment can be described thus: NR5A2 activity suppression in reporter cells – cell-based, luminescence, confirmation (AID 651613).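 Further: HEK293T cells co-transfected with LRH-1 and StAR promoter luciferase reporter; 0% = vehicle wells and 100% = parental cells lacking receptor.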 As to conditions: cell-based LRH-1 luciferase reporter, inverse agonism; at 3.6 µM; active compounds read high. In general terms: In a reporter assay the amount or activity of a reporter protein is the signal.
Consider `CC(=O)Nc1cc(-c2cccnc2)cn2c(-c3ccc(F)cc3)cnc12`, for which the inhibition is 51.7% (active).

For the molecule `CCOc1ccc2c(c1)sc(N)[n+]2Cc1cc(C)cc2cccnc12`, the inhibition was 56.2% (active).

Take `Nc1cccc(OCCCCCOc2cccc(N)c2)c1`: the inhibition was 41.7% (active).

On to `COc1ccc(C2=Nn3c(nnc3-c3ccccc3OC)SC2)cc1OC1CCOC1` (stereo not given), for which the inhibition is 69.1% (active).

Consider `N#Cc1ccc(NC(=O)COc2ccc(-n3cnnn3)cc2)cc1`, for which the inhibition is 38.2%.

On to `O=C(NCc1ccc2c(c1)OCO2)c1nn(-c2ccccc2)c(=O)c2ccccc12`, for which the inhibition was 52.2% (active).

As to `O=C(Nc1ccccc1C(=O)NCCCn1ccnc1)c1ccccc1`, the inhibition was 53.6% (active).

As for `O=C(NCc1ccco1)c1nn(-c2ccccc2)c(=O)c2ccccc12`, the inhibition was 57% (active).

Turning to `Cc1onc(-c2ccccc2Cl)c1-c1nc(-c2ccncc2)no1`, the inhibition was 58.1% (active).

For `O=C(Nc1c(Cl)ccc2nsnc12)c1ccc([N+](=O)[O-])o1`, the inhibition is 65.1% (active).

For the molecule `CC1Cc2ccccc2N1C1=CC(=O)CC(C)(C)C1` (stereo not given), the inhibition was 55.3% (active).

On to `CC(C)c1ccc(NC(=O)CSc2nc(=O)[nH]c3c2CCCC3)cc1`, for which the inhibition was 58.5% (active).

With `O=C(CSc1n[nH]c(-c2ccccn2)n1)Nc1ccc(Cl)cc1`, the inhibition is 70% (active).

For `O=C(Nc1ccc(F)cc1)c1oc2ccccc2c1NC(=O)C1CC1`, the inhibition was 50.9% (active).

On to `Cc1cc(-n2c(C)cc(C(=O)CSc3ncnc4ccccc34)c2C)no1`, for which the inhibition was 67.2% (active).

As for `O=C(c1ccc(Oc2ccc(Cl)cc2)c([N+](=O)[O-])c1)N1CCCC1`, the inhibition is 33.5%.

In the case of `COC(=O)c1c(NC(=O)c2cccc(N3C(=O)CCC3=O)c2)sc2c1CCN(C(C)=O)C2`, the inhibition is 65.5% (active).

As to `CCOc1ccc(NC(=O)CSc2nc3cccnc3n2CCOC)cc1`, the inhibition was 64.4% (active).

On to `Cc1no[n+]([O-])c1COc1ccccc1/C=N/n1nnnc1N`, for which the inhibition is 48.8% (active).

Consider `COc1ccc(N2CCN(C(=O)CSc3nc4ccccc4c(=O)[nH]3)CC2)cc1`, for which the inhibition is 46.8% (active).

As to `COc1ccccc1NC(=O)CN1CCN(CC(=O)Nc2ccc3c(c2)OCCO3)CC1`, the inhibition was 56.8% (active).

For the molecule `CCOCc1c(C(=O)Nc2ccccc2N2CCN(C)CC2)oc2ccccc12`, the inhibition was 70.5% (active).

Consider `Clc1ccc2c(c1)-c1ccccc1C1=NCCN12`, for which the inhibition was 90.7% (active).

For the molecule `Cc1ccc(CC(=O)Nc2ccncc2)cc1`, the inhibition is 64.3% (active).

Consider `O=C(N/N=C/c1ccc([N+](=O)[O-])s1)C(O)c1ccccc1` (stereo not given), for which the inhibition is 46.7% (active).

As for `O=C(O)/C=C/C(=O)Nc1ccccc1SC(F)(F)C(F)(F)C(F)(F)F`, the inhibition was 54.8% (active).

For `O=C(NCc1cccnc1)c1ccc(NC(=O)c2ccc(Br)cc2)cc1`, the inhibition was 75.9% (active).

In the case of `CC(=O)Nc1ccc(N=c2cc([N+](=O)[O-])cc(Cl)n2O)cc1`, the inhibition is 59.6% (active).

As for `CCn1nnc(NC(=O)c2ccc([N+](=O)[O-])o2)n1`, the inhibition is 57.8% (active).

`CCc1c(O)nc(SCC(=O)Nc2ccccc2C)n(-c2ccc(C)cc2)c1=O`: the inhibition was 56.4% (active).

In the case of `C[C@H](CO)N1C[C@H](C)[C@H](CN(C)Cc2ccncc2)Oc2cc(-c3ccccc3F)ccc2S1(=O)=O`, the inhibition is 64.6% (active).

With `CCOc1cc(/C=N/n2nnnc2N)ccc1OCc1c(C)no[n+]1[O-]`, the inhibition was 53.2% (active).

On to `Cc1ccc(NC(=O)CNNC(=O)c2cccc([N+](=O)[O-])c2)cc1[N+](=O)[O-]`, for which the inhibition is 34.6%.

With `CS(=O)(=O)N1CCN(c2ccccc2NC(=O)c2cc3ccccc3o2)CC1`, the inhibition was 47.5% (active).

Regarding `O=C(Nc1ccccc1)c1oc2ccccc2c1NC(=O)C1CC1`, the inhibition was 52.8% (active).

Regarding `CCOc1ccc(CCNC(=O)COC(=O)c2ccc(F)c(S(=O)(=O)N3CCOCC3)c2)cc1OCC`, the inhibition is 61.8% (active).

With `COc1cccc(C=Nc2ccc3c(c2)OCCO3)c1O`, the inhibition is -12%.

`NC(=S)N/N=C/c1ccc(C(F)(F)F)cc1`: the inhibition was 48.1% (active).

Consider `Cc1ccc2cccc(OCC(=O)NCCC3=CCCCC3)c2n1`, for which the inhibition was 61.1% (active).

Regarding `CCOc1ccc(NC(=O)CSc2nccn(-c3ccc4c(c3)OCCO4)c2=O)cc1`, the inhibition was 55% (active).
